Experimental findings from PubChem BioAssay (NCATS) are described below.

Results filed as inconclusive are left out. Activity calls are given as the source filed them. Calls follow the shape of the dose curve; as a rule, active = well fitted activation curve with a large enough effect; inconclusive = small, poorly fitted or top-dose-only effect; inactive = no such curve, though single readings can be large or run the other way.
Potency is read from the fitted curve at half-maximal effect.

In the experiment the target is Cellular tumor antigen p53 (Homo sapiens) (UniProt P04637). Put plainly: Primary qHTS for small molecule compounds that upregulate eGFP-tagged delta133p53alpha (in N-terminal) cells. (AID 2060322). Also: nearly all actives have a fitted effect of over 75% in size.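 As to activation: cells pre-induced with doxycycline then dosed without doxycycline; series mostly up to about 56 µM; 0% = DMSO vehicle and 100% = reference activator.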 Conditions: NCI-H358 eGFP-delta133p53alpha fluorescence, 24 h; activation: active compounds read high. A digest of the protocol: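 NCI-H358 cells pre-induced 24 h with 10 ng/ml doxycycline for eGFP-delta133p53alpha, plated dox-free and exposed 24 h at 37C to titrated compounds. Fixed, Hoechst-stained; gated GFP peak intensity by laser scanning cytometry, normalized to DMSO (0%) and 57.5 uM 5-azacytidine (100%).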
Chain of Cellular tumor antigen p53 (Homo sapiens) (P04637 whole entry, looked up): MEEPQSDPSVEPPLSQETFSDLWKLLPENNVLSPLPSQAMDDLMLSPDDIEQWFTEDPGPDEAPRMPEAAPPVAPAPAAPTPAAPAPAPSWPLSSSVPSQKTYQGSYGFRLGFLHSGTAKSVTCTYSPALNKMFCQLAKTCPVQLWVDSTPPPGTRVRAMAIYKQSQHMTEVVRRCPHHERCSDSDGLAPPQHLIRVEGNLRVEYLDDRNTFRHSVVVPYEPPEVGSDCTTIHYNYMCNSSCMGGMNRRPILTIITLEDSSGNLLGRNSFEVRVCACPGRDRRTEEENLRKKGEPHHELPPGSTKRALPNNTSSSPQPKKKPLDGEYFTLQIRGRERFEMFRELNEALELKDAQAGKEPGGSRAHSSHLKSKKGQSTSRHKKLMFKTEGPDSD
(Quantitative high-throughput screening tests each substance at several concentrations.)
`CC(=O)NCc1c(I)c(NC(C)=O)c(I)c(C(=O)O)c1I`: the activation is 16.4% (inactive).
Same read-out and setting: the result for `CCn1c(-c2nc3cc(C(=O)N4CCC[C@@H](N)C4)cc(OC)c3n2C)cc2ccccc21` reads -14.5% (inactive); that for `CSc1ccc(/C=C2/C(C)=C(CC(=O)O)c3cc(F)ccc32)cc1`, -8.47% (inactive).
The same measure, in the same setting: the result for `O=c1cc[nH]c(=O)[nH]1` reads -12.6% (inactive); that for `Nc1ccc(C(=O)OCC(O)CO)cc1` (stereo unspecified), 6.21% (inactive).
On the same count and under the same terms, the result for `C[C@]12CC[C@H](O)CC1=CC[C@@H]1[C@H]2CC[C@]2(C)C(c3cccnc3)=CC[C@H]12` reads -11.6% (inactive); that for `O=C(O)Cc1csc(-c2ccc(Cl)cc2)n1`, 15.3% (inactive).
As for `CCOc1cc(OCC)c(C(=O)CCC(=O)O)cc1OCC`, the activation was -15.3% (inactive).
Still for that read-out and setting: the result for `C=CCCCCCCCCC(=O)O` reads -20.9% (inactive); that for `O=C(O)COc1nn(Cc2ccccc2)c2ccccc12`, 28.8% (inactive); that for `C[C@H](NC(=O)C(C#N)=Cc1cccc(Br)n1)c1ccccc1`, 11.9% (inactive).
Still for that read-out and setting: the result for `O=C1c2ccccc2C(=O)c2c1ccc(O)c2O` reads -14.2% (inactive).
Still for that read-out and setting: the result for `COc1cc(NS(=O)(=O)c2ccc(N)cc2)nc(OC)n1` reads -0.195% (inactive); that for `Nc1nc(N)c(-c2ccccc2)s1`, -14.1% (inactive).
`CCCCCCCCCCCCCC(=O)OC(C)C`: the activation is 14.1% (inactive).
Turning to `OC1(c2ccccc2)CCNCC1`, the activation was 0.565% (inactive).
Still for that read-out and setting: the result for `CC(=O)OCC(=O)[C@@]1(O)CCC2C3CCC4=CC(=O)CC[C@]4(C)C3[C@@H](O)C[C@@]21C` (stereo partly specified) reads 25.1% (inactive); that for `O=C(CCCCC(=O)Nc1c(I)cc(I)c(C(=O)O)c1I)Nc1c(I)cc(I)c(C(=O)O)c1I`, 2.82% (inactive); that for `CC(=O)N1CCN(c2ccc(OCc3nn(C)c(C)c3-c3cccc4c(CCCOc5cc(C)c(Cl)c(C)c5)c(C(=O)O)n(Cc5cccnc5)c34)cc2)CC1`, -5.22% (inactive).
Same read-out and setting: the result for `C[C@]12C=CC(=O)C=C1[C@@H](F)C[C@@H]1[C@@H]2[C@@H](O)C[C@@]2(C)[C@H]1CC[C@]2(O)C(=O)CO` reads 7.53% (inactive); that for `C[C@]12C=CC(=O)C=C1CC[C@@H]1C2=CC[C@]2(C)[C@@H](C(=O)CN3CCN(c4cc(N5CCCC5)nc(N5CCCC5)n4)CC3)CC[C@@H]12`, -22.1% (inactive).
The same measure, in the same setting: the result for `CCCCC1(COC(=O)CCC(=O)O)C(=O)N(c2ccccc2)N(c2ccccc2)C1=O` reads -7.34% (inactive).
As to `NC(CSCC(=O)O)C(=O)O` (stereo unspecified), the activation is -5.08% (inactive).
`Nc1nc2ccc(Cl)cc2c2nc(-c3ccco3)nn12`: the Potency was 1.69 µM (active).
`COc1ccc(C(Cl)=C(c2ccc(OC)cc2)c2ccc(OC)cc2)cc1`: the activation was -1.67% (inactive).
Regarding `Nc1cccc2c(N)cccc12`, the Potency is 28.2 µM (active).
